# According to the supplement of paper PMC8728848:
# This is one part of a sample in which the strongest signals are shown more often than they occur.
# B1: UDA (Urtica dioica), P11218 (protein)
# chain: MMMRFLSAVVIMSSAMAVGLVSAQRCGSQGGGGTCPALWCCSIWGWCGDSEPYCGRTCENKCWSGERSDHRCGAAVGNPPCGQDRCCSVHGWCGGGNDYCSGSKCQYRCSSSVRGPRVALSGNSTANSIGNVVVTEPLFDQMFSHRKDCPSQGFYSYHSFLVAAESFPAFGTIGDVATRKREVAAFLAHISQATSGERSDVENPHAWGLCHINTTTVTENDFCTSSDWPCAAGKKYSPRGPIQLTHNFNYGLAGQAIGEDLIQNPDLVEKDPIISFKTALWFWMSQHDNKPSCHDIVLNANSAANRIPNKGVIGNIISRAFGHDDFAVRSSSIGFYKRYCDMLGVSYGHDLKYWFDNTPSSEFQRIQMRVAA
# Experiments:
# Assay in all cases: glycan array binding signal (z-score within array); higher = stronger binding
# Conditions in all cases: glycan notation: IUPAC condensed, linker removed
# [1] = molecular target: Fuc(a1-2)Gal(b1-3)GalNAc(b1-3)Gal
# Procedure, shortened: (§1)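 The binding signal is a Z-score computed within each array and averaged over linkers. Arrays of the same protein sequence at different concentrations or buffers were also averaged together. Data originate from 3228 arrays in the Consortium for Functional Glycomics database, kept only where the protein sequence was available.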
# [2] = molecular target: Fuc(a1-2)Gal(b1-3)GlcNAc(b1-3)[Gal(b1-4)GlcNAc(b1-6)]Gal(b1-4)Glc
# Procedure, shortened: as §1
# [3] = molecular target: Fuc(a1-2)Gal(b1-3)GlcNAc6S
# Procedure, shortened: as §1
# [4] = molecular target: Fuc(a1-2)Gal(b1-4)GlcNAc(b1-2)[Fuc(a1-2)Gal(b1-4)GlcNAc(b1-4)]Man(a1-3)[Fuc(a1-2)Gal(b1-4)GlcNAc(b1-2)Man(a1-6)]Man(b1-4)GlcNAc(b1-4)GlcNAc
# Procedure, shortened: as §1
# [5] = molecular target: Fuc(a1-2)Gal6S(b1-3)GlcNAc
# Procedure, shortened: as §1
# [6] = molecular target: Fuc(a1-2)[Gal(a1-3)]Gal(b1-3)GlcNAc
# Procedure, shortened: as §1
# [7] = molecular target: Fuc(a1-2)[GalNAc(a1-3)]Gal(b1-4)GlcNAc(b1-3)Gal(b1-4)GlcNAc
# Procedure, shortened: as §1
# [8] = molecular target: Fuc(a1-3)[Gal(b1-4)]GlcNAc(b1-2)Man(a1-3)[Fuc(a1-3)[Gal(b1-4)]GlcNAc(b1-2)Man(a1-6)]Man(b1-4)GlcNAc(b1-4)GlcNAc
# Procedure, shortened: as §1
# [9] = molecular target: Fuc(a1-3)[GalNAc(b1-4)]GlcNAc
# Procedure, shortened: as §1
# Fuc(a1-4)GlcNAc = molecular target: Fuc(a1-4)GlcNAc
# Procedure, shortened: as §1
# Gal(a1-3)Gal = molecular target: Gal(a1-3)Gal
# Procedure, shortened: as §1
# [10] = molecular target: Gal(a1-3)Gal(b1-3)GlcNAc(b1-3)GalNAc
# Procedure, shortened: as §1
# [11] = molecular target: Gal(a1-3)Gal(b1-4)[Fuc(a1-3)]GlcNAc
# Procedure, shortened: as §1
# Gal(a1-4)Gal(b1-4)GlcNAc = molecular target: Gal(a1-4)Gal(b1-4)GlcNAc
# Procedure, shortened: as §1
# Gal(b1-3)GalNAc(b1-3)Gal = molecular target: Gal(b1-3)GalNAc(b1-3)Gal
# Procedure, shortened: as §1
# [12] = molecular target: Gal(b1-3)GalNAc(b1-4)Gal(b1-4)Glc
# Procedure, shortened: as §1
# [13] = molecular target: Gal(b1-3)GalNAc(b1-4)[Neu5Ac(a2-3)]Gal(b1-4)Glc
# Procedure, shortened: as §1
# [14] = molecular target: Gal(b1-3)GlcNAc(a1-6)Gal(b1-4)GlcNAc
# Procedure, shortened: as §1
# [15] = molecular target: Gal(b1-3)GlcNAc(b1-2)Man(a1-3)[Gal(b1-3)GlcNAc(b1-2)Man(a1-6)]Man(b1-4)GlcNAc(b1-4)GlcNAc
# Procedure, shortened: as §1
# [16] = molecular target: Gal(b1-3)GlcNAc(b1-2)Man(a1-3)[Gal(b1-3)GlcNAc(b1-2)Man(a1-6)]Man(b1-4)GlcNAc(b1-4)[Fuc(a1-6)]GlcNAc
# Procedure, shortened: as §1
# [17] = molecular target: Gal(b1-3)GlcNAc(b1-6)[Gal(b1-3)]GalNAc
# Procedure, shortened: as §1
# [18] = molecular target: Gal(b1-3)[Neu5Ac(b2-6)]GalNAc
# Procedure, shortened: as §1
# Gal(b1-4)GlcNAc = molecular target: Gal(b1-4)GlcNAc
# Procedure, shortened: as §1
# [19] = molecular target: Gal(b1-4)GlcNAc(b1-2)Man(a1-3)[Man(a1-6)]Man(b1-4)GlcNAc(b1-4)GlcNAc
# Procedure, shortened: as §1
# [20] = molecular target: Gal(b1-4)GlcNAc(b1-2)[Gal(b1-4)GlcNAc(b1-4)]Man(a1-3)[GlcNAc(b1-4)][Gal(b1-4)GlcNAc(b1-2)[Gal(b1-4)GlcNAc(b1-6)]Man(a1-6)]Man(b1-4)GlcNAc(b1-4)GlcNAc
# Procedure, shortened: as §1
# [21] = molecular target: Gal(b1-4)GlcNAc(b1-3)Gal(b1-4)GlcNAc(b1-3)Gal(b1-4)GlcNAc(b1-3)Gal(b1-4)GlcNAc(b1-3)Gal(b1-4)GlcNAc(b1-2)Man(a1-3)[Gal(b1-4)GlcNAc(b1-3)Gal(b1-4)GlcNAc(b1-3)Gal(b1-4)GlcNAc(b1-3)Gal(b1-4)GlcNAc(b1-3)Gal(b1-4)GlcNAc(b1-2)Man(a1-6)]Man(b1-4)GlcNAc(b1-4)[Fuc(a1-6)]GlcNAc
# Procedure, shortened: as §1
# [22] = molecular target: Gal3S(b1-4)[Fuc(a1-3)]GlcNAc
# Procedure, shortened: as §1
# GalNAc(a1-3)GalNAc = molecular target: GalNAc(a1-3)GalNAc
# Procedure, shortened: as §1
# [23] = molecular target: GalNAc(a1-3)GalNAc(b1-3)Gal(a1-4)Gal(b1-4)GlcNAc
# Procedure, shortened: as §1
# GlcA(b1-3)Gal = molecular target: GlcA(b1-3)Gal
# Procedure, shortened: as §1
# [24] = molecular target: GlcNAc(a1-4)Gal(b1-4)GlcNAc
# Procedure, shortened: as §1
# [25] = molecular target: GlcNAc(b1-2)[GlcNAc(b1-4)]Man(a1-3)[GlcNAc(b1-2)Man(a1-6)]Man(b1-4)GlcNAc(b1-4)GlcNAc
# Procedure, shortened: as §1
binder,measurement,setting,value
B1,glycan array binding signal (z-score),[1],-0.215
same,glycan array binding signal (z-score),[2],-0.109
same,glycan array binding signal (z-score),[3],-0.182
same,glycan array binding signal (z-score),[4],-0.161
same,glycan array binding signal (z-score),[5],-0.184
same,glycan array binding signal (z-score),[6],-0.167
same,glycan array binding signal (z-score),[7],-0.054
same,glycan array binding signal (z-score),[8],-0.165
same,glycan array binding signal (z-score),[9],-0.172
same,glycan array binding signal (z-score),Fuc(a1-4)GlcNAc,-0.178
same,glycan array binding signal (z-score),Gal(a1-3)Gal,-0.189
same,glycan array binding signal (z-score),[10],-0.177
same,glycan array binding signal (z-score),[11],-0.183
same,glycan array binding signal (z-score),Gal(a1-4)Gal(b1-4)GlcNAc,-0.101
same,glycan array binding signal (z-score),Gal(b1-3)GalNAc(b1-3)Gal,-0.178
same,glycan array binding signal (z-score),[12],-0.186
same,glycan array binding signal (z-score),[13],-0.189
same,glycan array binding signal (z-score),[14],-0.166
same,glycan array binding signal (z-score),[15],0.04
same,glycan array binding signal (z-score),[16],-0.156
same,glycan array binding signal (z-score),[17],-0.177
same,glycan array binding signal (z-score),[18],-0.187
same,glycan array binding signal (z-score),Gal(b1-4)GlcNAc,0.006
same,glycan array binding signal (z-score),[19],4.63
same,glycan array binding signal (z-score),[20],-0.17
same,glycan array binding signal (z-score),[21],1.52
same,glycan array binding signal (z-score),[22],-0.184
same,glycan array binding signal (z-score),GalNAc(a1-3)GalNAc,-0.191
same,glycan array binding signal (z-score),[23],-0.177
same,glycan array binding signal (z-score),GlcA(b1-3)Gal,-0.173
same,glycan array binding signal (z-score),[24],0.188
same,glycan array binding signal (z-score),[25],0.083
